# In PubChem BioAssay (EPA / NIEHS):
# Records with an inconclusive call do not appear. Active and inactive are the calls of the source. How the source made its calls: active means hit-call score of the fitted dose curve at least 0.9, where 1 is the maximum; inconclusive means response in the unintended direction; inactive means score below 0.9.
# Columns and labels:
# [1] = molecular target: Luciferin 4-monooxygenase (Photinus pyralis) (UniProt P08659); experiment: CCTE_Simmons_QuantiLum_inhib_2: CCTE's Firefly Luciferase Inhibition Assay, Simmons Lab (AID 2283767);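 on AC50: potency for inhibitors that lower luciferase luminescence relative to DMSO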
# Summary of the method: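 Cell-free recombinant firefly luciferase (5 ng/well) in 200mM potassium phosphate with 1 mg/ml BSA, 30 min at 37C with 8 concentrations from 5 nM to 87.5 uM [final], 0.5% DMSO. Luminescence read after D-luciferin (150uM)/dATP (147uM) reagent injection, pH 7.8; triplicates.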
# [2] = ACEA_AR_agonist_AUC_viability: ACEA Biosciences xCELLigence Real-Time Cell Analysis on Androgen Receptor Agonism for Viability (AID 2283775);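 on AC50: viability read 80 hours after compound addition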
# Summary of the method: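 Real-time impedance tracking of 22Rv1 growth, readings every 5 min for 5 h then hourly; area-under-curve viability endpoint at 80 hours, relative to DMSO. Compounds at eight concentrations, 1:4 steps, top 100 uM, n = 2.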
# [3] = ACEA_AR_antagonist_AUC_viability: ACEA Biosciences xCELLigence Real-Time Cell Analysis on Androgen Receptor Antagonism for Viability (AID 2283776);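 further: 22Rv1 human prostate cancer cells growing on impedance electrode plates; hits lower the growth signal relative to DMSO meaning cytotoxicity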
# Summary of the method: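 Viability endpoint from label-free cell-index monitoring: 22Rv1 cultures treated with an eight-point 1:4 dilution series starting at 100 uM final, AUC at 80 h fitted against DMSO.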
# AR (gene 367) = AR (gene 367) (UniProt P10275); experiment: ACEA_AR_agonist_80hr: ACEA Biosciences xCELLigence Real-Time Cell Analysis on Androgen Receptor Agonism for Proliferation (AID 2283783);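 further: hits increase impedance growth signal above DMSO baseline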
# Summary of the method: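 22Rv1 human prostate cancer cells were seeded after preconditioning in assay medium and monitored overnight, then dosed in an eight-point 1:4 dilution series from 100 uM (≤0.5% DMSO). Impedance-based growth was read at 80 h, gain-of-signal versus DMSO.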
# [4] = system: chicken Androgen Receptor (AR), gene 422165; experiment: ATG_chAR_XSP1: Attagene TRANS-FACTORIAL Multi-Species (XSP1) HepG2 Assay for chicken Androgen Receptor (AR) (AID 2283768)
# Summary of the method: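 HepG2 cells transiently transfected with multiplexed GAL4-UAS reporter units expressing chimeric chicken AR-Gal4; 3 nM 6-alpha-fluorotestosterone for partial AR stimulation; 24 h after dosing, reporter mRNA by RT-PCR and capillary electrophoresis, gain-of-signal versus DMSO.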
# [5] = molecular target: zebrafish Estrogen Receptor (ESR1), esr1 (gene 259252) (UniProt P57717); experiment: ATG_zfER1_XSP1: Attagene TRANS-FACTORIAL Multi-Species (XSP1) HepG2 Assay for zebrafish Estrogen Receptor (ESR1) (AID 2283772)
# Summary of the method: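 Exogenous chimeric receptor-GAL4 activity is measured in transiently transfected human HepG2 liver cells after 24 h compound exposure. Reporter transcripts are detected by RT-PCR and fluorescent capillary electrophoresis, analysed for signal gain relative to DMSO.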
# [6] = system: zebrafish Estrogen Receptor (ESR2B), gene 317733; experiment: ATG_zfER2b_XSP1: Attagene TRANS-FACTORIAL Multi-Species (XSP1) HepG2 Assay for zebrafish Estrogen Receptor (ESR2B) (AID 2283773)
# Summary of the method: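 HepG2 cells transiently transfected with multiple GAL4-UAS reporter units expressing chimeric zebrafish ER2b-Gal4; 24 h chemical exposure with 3 nM 6-alpha-fluorotestosterone present. Reporter mRNA measured by RT-PCR and capillary electrophoresis; gain of signal fitted versus DMSO.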
# [7] = system: frog Estrogen Receptor (ESR2), gene 100174814; experiment: ATG_frER2_XSP1: Attagene TRANS-FACTORIAL Multi-Species (XSP1) HepG2 Assay for frog Estrogen Receptor (ESR2) (AID 2283774)
# Summary of the method: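 HepG2 cells transiently transfected with GAL4-UAS multiplexed reporter units expressing chimeric NR-Gal4 proteins; reporter mRNA measured 24 h after dosing by RT-PCR, FAM labeling, HpaI digestion and capillary electrophoresis. Gain-of-signal relative to DMSO; 3 nM 6-alpha-fluorotestosterone present.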
# [8] = system: frog Estrogen Receptor (ESR1), gene 398734; experiment: ATG_frER1_XSP1: Attagene TRANS-FACTORIAL Multi-Species (XSP1) HepG2 Assay for frog Estrogen Receptor (ESR1) (AID 2283777)
# Summary of the method: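 Read-out: fluorescent reporter mRNA via RT-PCR, HpaI digestion and capillary electrophoresis, after 24 h chemical exposure of transiently transfected human HepG2 cells expressing exogenous NR-Gal4 chimeras. DMSO served as baseline for positive-direction fitting.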
# [9] = system: zebrafish Estrogen Receptor (ESR2A), gene 317734; experiment: ATG_zfER2a_XSP1: Attagene TRANS-FACTORIAL Multi-Species (XSP1) HepG2 Assay for zebrafish Estrogen Receptor (ESR2A) (AID 2283778)
# Summary of the method: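 HepG2 cells transiently transfected with multiplexed GAL4-UAS reporter units and chimeric NR-GAL4 receptors; 24 h compound exposure with 3 nM 6-alpha-fluorotestosterone present. Reporter mRNA quantified by RT-PCR and capillary electrophoresis, gain-of-signal fitted relative to DMSO.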
# [10] = molecular target: chicken Estrogen Receptor (ESR1), ESR1 (gene 396099) (UniProt P06212); experiment: ATG_chERa_XSP1: Attagene TRANS-FACTORIAL Multi-Species (XSP1) HepG2 Assay for chicken Estrogen Receptor (ESR1) (AID 2283779)
# Summary of the method: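 HepG2 cells transiently transfected with multiplexed GAL4-UAS reporter units expressing chimeric NR-Gal4 proteins; 3 nM 6-alpha-fluorotestosterone present. Reporter mRNA measured 24 h after dosing by RT-PCR, FAM labelling, HpaI digest and capillary electrophoresis; gain of signal versus DMSO.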
# [11] = molecular target: Estrogen receptor (Homo sapiens) (UniProt P03372); experiment: ATG_hERa_XSP1: Attagene TRANS-FACTORIAL Multi-Species (XSP1) HepG2 Assay for human Estrogen Receptor (ESR1) (AID 2283780)
# Summary of the method: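 HepG2 cells transiently transfected with GAL4-UAS reporter units and chimeric NR-Gal4 constructs; 24 h after dosing, reporter mRNA quantified by RT-PCR and capillary electrophoresis. Medium contained 3 nM 6-alpha-fluorotestosterone; activity fitted as gain-of-signal versus DMSO.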
# [12] = system: turtle Estrogen Receptor (ESR1), gene 101933533; experiment: ATG_trERa_XSP1: Attagene TRANS-FACTORIAL Multi-Species (XSP1) HepG2 Assay for turtle Estrogen Receptor (ESR1) (AID 2283781)
# Summary of the method: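 HepG2 cells transiently transfected with GAL4-UAS reporter units and chimeric NR-Gal4 constructs, dosed for 24 h with 3 nM 6-alpha-fluorotestosterone present. Reporter mRNA was quantified by RT-PCR, fluorescent labelling and capillary electrophoresis, with gain of signal fitted relative to DMSO.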
# [13] = system: turtle Androgen Receptor (AR), gene 101947425; experiment: ATG_trAR_XSP1: Attagene TRANS-FACTORIAL Multi-Species (XSP1) HepG2 Assay for turtle Androgen Receptor (AR) (AID 2283786)
# Summary of the method: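 HepG2 cells transiently transfected with a turtle AR–GAL4 chimera and GAL4-UAS reporter, co-treated with 3 nM 6-alpha-fluorotestosterone for partial stimulation. Reporter mRNA is quantified at 24 h by RT-PCR and capillary electrophoresis, gain-of-signal versus DMSO.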
# [14] = STM_H9_NormalizedViability: Cytotoxicity Assessment at 120 hours in the Stemina devTOX quickPredict H9 human embryonic stem cell (hESC)-based Assay (AID 2283784)
# Summary of the method: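 Pluripotent H9 hESCs were exposed, with chemical and media replaced every 24 h. Viability was read by CellTiter-Fluor fluorescence, background-corrected and normalized to the 0.1% DMSO neutral control per plate. Loss of signal was fitted.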
# [15] = ACEA_ER_AUC_viability: ACEA Biosciences xCELLigence Real-Time Cell Analysis on Estrogen Receptor Agonism for Viability (AID 2283782);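 further: continuous compound exposure with impedance area under curve over 80 h; hit means loss of impedance signal meaning reduced cell growth or viability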
# Summary of the method: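 T-47D human breast cells in phenol red-free RPMI1640 with 10% charcoal-stripped FBS were dosed with an 8-point 1:4 dilution series from 100 uM top final concentration, in duplicate. Impedance-based growth was followed for 80 h; AUC analysed versus DMSO.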
# [16] = ArunA_NOG_NeuriteLength: ArunA Biomedical's Neurite Outgrowth (NOG) Assay for Neurite Length (AID 2283757)
# Summary of the method: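 Differentiated human H9-derived neurons were exposed for 48 h from seeding, then stained with Hoechst and βIII-tubulin. Automated high-content imaging gave total neurite length per valid neuron, counting processes >10 um. Loss of signal was scored versus DMSO.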
# Chain of Estrogen receptor (Homo sapiens) (P03372 whole entry, looked up, the tested form may be a part): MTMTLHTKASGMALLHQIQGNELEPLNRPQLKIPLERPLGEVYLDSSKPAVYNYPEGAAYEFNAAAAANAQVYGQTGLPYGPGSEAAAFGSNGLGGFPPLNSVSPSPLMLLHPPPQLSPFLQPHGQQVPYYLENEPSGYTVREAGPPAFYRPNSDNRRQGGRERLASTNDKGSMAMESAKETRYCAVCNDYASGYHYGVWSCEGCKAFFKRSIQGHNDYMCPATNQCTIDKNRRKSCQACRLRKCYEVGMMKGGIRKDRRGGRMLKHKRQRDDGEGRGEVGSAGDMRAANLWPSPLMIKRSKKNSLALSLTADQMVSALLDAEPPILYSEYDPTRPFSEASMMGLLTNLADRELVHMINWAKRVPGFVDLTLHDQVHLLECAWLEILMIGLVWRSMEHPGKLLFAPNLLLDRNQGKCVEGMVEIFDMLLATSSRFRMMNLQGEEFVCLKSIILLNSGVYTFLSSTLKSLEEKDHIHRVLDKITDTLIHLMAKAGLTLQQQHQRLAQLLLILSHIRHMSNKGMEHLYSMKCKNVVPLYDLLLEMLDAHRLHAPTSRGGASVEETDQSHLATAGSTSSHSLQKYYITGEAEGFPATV
# Chain of Luciferin 4-monooxygenase (Photinus pyralis) (P08659 whole entry, looked up): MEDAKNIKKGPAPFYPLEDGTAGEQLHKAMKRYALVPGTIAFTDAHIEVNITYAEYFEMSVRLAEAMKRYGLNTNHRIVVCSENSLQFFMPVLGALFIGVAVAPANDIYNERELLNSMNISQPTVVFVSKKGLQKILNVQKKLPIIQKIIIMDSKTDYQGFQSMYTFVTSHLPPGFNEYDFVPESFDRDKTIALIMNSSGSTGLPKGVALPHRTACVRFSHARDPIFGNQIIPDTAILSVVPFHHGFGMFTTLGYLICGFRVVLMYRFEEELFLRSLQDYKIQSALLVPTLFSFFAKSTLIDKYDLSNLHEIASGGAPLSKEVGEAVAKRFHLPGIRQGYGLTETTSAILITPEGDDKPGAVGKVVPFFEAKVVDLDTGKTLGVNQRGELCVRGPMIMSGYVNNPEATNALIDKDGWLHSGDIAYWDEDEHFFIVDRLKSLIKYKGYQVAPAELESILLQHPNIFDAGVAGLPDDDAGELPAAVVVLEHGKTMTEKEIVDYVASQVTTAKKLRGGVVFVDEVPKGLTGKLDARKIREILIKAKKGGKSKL
# Chain of zebrafish Estrogen Receptor (ESR1), esr1 (gene 259252) (P57717 whole entry, looked up, the tested form may be a part): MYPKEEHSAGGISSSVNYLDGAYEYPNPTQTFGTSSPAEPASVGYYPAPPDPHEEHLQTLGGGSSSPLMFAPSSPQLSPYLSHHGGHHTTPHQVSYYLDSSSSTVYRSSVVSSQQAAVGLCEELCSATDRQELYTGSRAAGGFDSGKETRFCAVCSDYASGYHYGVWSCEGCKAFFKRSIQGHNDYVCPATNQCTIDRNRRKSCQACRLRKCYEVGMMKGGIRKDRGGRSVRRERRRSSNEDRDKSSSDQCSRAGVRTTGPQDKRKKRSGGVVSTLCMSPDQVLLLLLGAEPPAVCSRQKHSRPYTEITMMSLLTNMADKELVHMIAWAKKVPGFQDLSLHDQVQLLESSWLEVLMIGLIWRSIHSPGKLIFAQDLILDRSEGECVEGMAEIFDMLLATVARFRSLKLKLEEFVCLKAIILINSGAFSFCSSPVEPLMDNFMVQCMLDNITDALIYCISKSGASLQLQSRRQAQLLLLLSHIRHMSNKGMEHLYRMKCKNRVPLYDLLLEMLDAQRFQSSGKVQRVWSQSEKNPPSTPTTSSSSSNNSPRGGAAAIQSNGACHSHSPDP
# Chain of chicken Estrogen Receptor (ESR1), ESR1 (gene 396099) (P06212 whole entry, looked up, the tested form may be a part): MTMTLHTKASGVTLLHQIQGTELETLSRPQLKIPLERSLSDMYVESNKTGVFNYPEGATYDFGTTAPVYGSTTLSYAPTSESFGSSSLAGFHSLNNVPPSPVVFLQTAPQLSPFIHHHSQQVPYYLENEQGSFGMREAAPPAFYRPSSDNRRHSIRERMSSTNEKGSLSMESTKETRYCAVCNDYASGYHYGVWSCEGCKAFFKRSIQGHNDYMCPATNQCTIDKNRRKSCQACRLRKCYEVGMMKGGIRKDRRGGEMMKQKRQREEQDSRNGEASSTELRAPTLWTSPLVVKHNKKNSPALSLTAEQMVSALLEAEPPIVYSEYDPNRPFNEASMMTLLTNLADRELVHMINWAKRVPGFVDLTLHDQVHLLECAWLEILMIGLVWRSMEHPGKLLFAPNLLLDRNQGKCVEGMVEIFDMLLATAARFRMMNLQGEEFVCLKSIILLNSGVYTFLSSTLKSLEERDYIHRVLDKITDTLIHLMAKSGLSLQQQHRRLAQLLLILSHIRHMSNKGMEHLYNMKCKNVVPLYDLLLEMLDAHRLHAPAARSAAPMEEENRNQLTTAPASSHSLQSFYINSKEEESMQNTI
# Chain of AR (gene 367) (P10275 whole entry, looked up): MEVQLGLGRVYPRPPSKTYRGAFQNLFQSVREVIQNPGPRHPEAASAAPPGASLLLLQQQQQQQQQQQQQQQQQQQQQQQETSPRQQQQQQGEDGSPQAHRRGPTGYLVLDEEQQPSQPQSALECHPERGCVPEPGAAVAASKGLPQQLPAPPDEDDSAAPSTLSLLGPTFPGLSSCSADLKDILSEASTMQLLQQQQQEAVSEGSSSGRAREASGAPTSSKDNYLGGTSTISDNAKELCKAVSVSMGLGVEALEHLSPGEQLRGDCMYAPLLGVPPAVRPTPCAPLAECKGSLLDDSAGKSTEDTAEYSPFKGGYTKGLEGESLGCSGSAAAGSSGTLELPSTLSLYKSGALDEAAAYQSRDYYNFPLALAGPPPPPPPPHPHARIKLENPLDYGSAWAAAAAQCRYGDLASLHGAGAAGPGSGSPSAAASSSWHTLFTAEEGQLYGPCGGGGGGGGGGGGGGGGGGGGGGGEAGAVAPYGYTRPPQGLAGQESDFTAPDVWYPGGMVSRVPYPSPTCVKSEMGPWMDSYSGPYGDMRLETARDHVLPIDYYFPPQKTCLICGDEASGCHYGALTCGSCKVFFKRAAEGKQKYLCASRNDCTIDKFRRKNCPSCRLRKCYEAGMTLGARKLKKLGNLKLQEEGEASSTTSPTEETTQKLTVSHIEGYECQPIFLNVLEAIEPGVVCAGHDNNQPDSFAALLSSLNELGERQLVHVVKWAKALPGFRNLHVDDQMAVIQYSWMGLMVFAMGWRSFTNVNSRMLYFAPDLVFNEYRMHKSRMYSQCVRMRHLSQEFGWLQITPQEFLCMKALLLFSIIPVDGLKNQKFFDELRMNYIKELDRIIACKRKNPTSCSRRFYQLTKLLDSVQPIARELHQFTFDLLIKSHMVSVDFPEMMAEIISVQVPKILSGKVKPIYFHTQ
compound,measurement,setting,value
CCOc1nc(F)cc2nc(S(=O)(=O)Nc3c(Cl)cccc3Cl)nn12,outcome,[1],inactive
same,outcome,[2],inactive
COP(=S)(OC)SCn1nnc2ccccc2c1=O,outcome,[1],inactive
same,AC50,[2],79.9 µM (active)
same,AC50,[3],64.7 µM (active)
same,outcome,AR (gene 367),inactive
CC1(C)C(C=C(Cl)Cl)C1C(=O)OC(C#N)c1cccc(Oc2ccccc2)c1 (configuration not stated),outcome,[4],inactive
same,outcome,[5],inactive
same,AC50,[6],72.5 µM (active)
same,AC50,[7],27.3 µM (active)
same,AC50,[2],73.1 µM (active)
same,outcome,[3],inactive
same,AC50,[8],2.24 µM (active)
same,outcome,[9],inactive
same,outcome,[10],inactive
same,AC50,[11],1.45 µM (active)
same,outcome,[12],inactive
same,outcome,[13],inactive
O=c1n(Cl)c(=O)n(Cl)c(=O)n1Cl,outcome,[1],inactive
same,outcome,[2],inactive
same,outcome,[3],inactive
CCN(CC)C(=O)C(C)Oc1cccc2ccccc12 (configuration not stated),AC50,[1],0.000739 µM (active)
same,outcome,[5],inactive
same,AC50,[6],27.1 µM (active)
same,AC50,[7],27.4 µM (active)
same,outcome,[2],inactive
same,outcome,[3],inactive
same,AC50,[8],24.8 µM (active)
same,AC50,[9],25.8 µM (active)
same,outcome,[10],inactive
same,outcome,[11],inactive
same,AC50,[12],5.99 µM (active)
same,outcome,[14],inactive
COP(=S)(OC)Oc1ccc([N+](=O)[O-])c(C)c1,outcome,[1],inactive
same,outcome,[5],inactive
same,AC50,[6],74.4 µM (active)
same,AC50,[7],65.9 µM (active)
same,AC50,[2],87.3 µM (active)
same,AC50,[3],71.9 µM (active)
same,AC50,[8],48.9 µM (active)
same,outcome,[9],inactive
same,AC50,[10],43.2 µM (active)
same,AC50,[11],36.7 µM (active)
same,AC50,[12],50.1 µM (active)
same,outcome,[15],inactive
CCNC(=O)NC(=O)C(C#N)=NOC,outcome,[1],inactive
same,outcome,[3],inactive
same,outcome,[15],inactive
same,outcome,[14],inactive
COCc1cnc(C2=NC(C)(C(C)C)C(=O)N2)c(C(=O)O)c1 (configuration not stated),outcome,[16],inactive
same,outcome,[15],inactive
same,outcome,AR (gene 367),inactive
same,outcome,[14],inactive
N#Cc1c(Cl)cccc1Cl,outcome,[2],inactive
same,outcome,[3],inactive
COC(=O)c1c(C(F)F)nc(C(F)(F)F)c(C2=NCCS2)c1CC(C)C,outcome,[2],inactive
same,outcome,[3],inactive
O=P(O)(O)CCCl,outcome,[1],inactive
same,outcome,[2],inactive
same,outcome,[3],inactive
same,outcome,[15],inactive
COCC(=O)N(c1c(C)cccc1C)C(C)C(=O)OC (configuration not stated),outcome,[2],inactive
CCOC(=O)C(C)OC(=O)c1cc(Oc2ccc(C(F)(F)F)cc2Cl)ccc1[N+](=O)[O-] (configuration not stated),AC50,[2],74 µM (active)
same,AC50,[3],50 µM (active)
CCC(C)n1c(=O)[nH]c(C)c(Br)c1=O (configuration not stated),outcome,[2],inactive
same,outcome,[3],inactive
CN=C=S,outcome,[2],inactive
same,outcome,[3],inactive
CC(C)=CC1C(C(=O)OCc2coc(Cc3ccccc3)c2)C1(C)C (configuration not stated),outcome,[1],inactive
same,AC50,[2],46 µM (active)
same,AC50,[3],40.4 µM (active)
same,AC50,[15],84 µM (active)
